Measured values published in PubChem BioAssay (NCATS).
Inconclusive results are not listed. Activity calls are given as the source filed them. Calls follow the shape of the dose curve; as a rule, active = well fitted inhibition curve with a large enough effect; inconclusive = small, poorly fitted or top-dose-only effect; inactive = flat fitted curve, though single readings scatter.

The compounds below were run against Calcium and integrin-binding protein 1 (Homo sapiens) (UniProt Q99828) (assay: Primary qHTS for Identification of Calcium Integrin Binding Protein 1 (CIB1) Competitor (AID 1508620;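 also: GST tagged CIB1 binding a fluorescein labelled alphaIIb integrin peptide tracer; top concentration of the series differs between compounds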)). Conditions: CIB1-GST / FITC-alphaIIb peptide fluorescence polarization; series mostly up to 114 µM; activity change, negative = inhibition: at the top concentration.
Sequence of Calcium and integrin-binding protein 1 (Homo sapiens) (Q99828 whole entry, looked up): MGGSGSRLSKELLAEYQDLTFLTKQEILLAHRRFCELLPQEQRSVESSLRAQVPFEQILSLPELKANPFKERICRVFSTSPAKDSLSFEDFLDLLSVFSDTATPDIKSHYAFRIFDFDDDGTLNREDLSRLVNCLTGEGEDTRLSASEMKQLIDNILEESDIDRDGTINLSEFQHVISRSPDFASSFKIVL
Method in brief: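 Fluorescence polarization competition: CIB1-GST (1 uM final) preincubated with compound 15 min at room temperature, then FITC-labeled alphaIIb peptide (100 nM final) added for another 15 min. Polarization read at Ex 480/Em 540.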
% is scaled to controls: 0 for no effect and ±100 for the full control effect.

Row | Structure (SMILES) | activity change, negative = inhibition
1 | Clc1ccccc1CSc1nc2ncc(Br)cc2[nH]1 | 0.461% (inactive)
2 | CN(C)c1cccc(-c2ncnc(N3CCC(C(N)=O)CC3)n2)c1 | 5.23% (inactive)
3 | O=C(OCC#CCNc1nnc(-c2cccc3ccccc23)o1)c1cccs1 | -4.2% (inactive)
4 | CCn1cnc2c(Nc3ccc(CCC(=O)N=C(N)N)cc3)nc(C#N)nc21 | -6.44% (inactive)
5 | COc1ccc(OC)c(C2=Nn3c(nnc3-c3ccccc3C)SC2)c1 | 2.78% (inactive)
6 | CCN(Cc1ccccc1)c1ccc(Br)cn1 | -1.61% (inactive)
7 | CC(C)c1cccc(-n2cnc3cc(C(=O)N4CCCCC4)ccc32)c1 | -2.36% (inactive)
8 | COc1ccc(S(=O)(=O)Nc2ccc(C)c(C)c2)cc1 | -0.199% (inactive)
9 | COc1ccc(C(=O)NCC(=O)OC(C(=O)Nc2cc(C(F)(F)F)ccc2Cl)c2ccccc2)cc1OC (centres undefined) | -0.549% (inactive)
10 | Cn1nnnc1Sc1ncnc2scc(-c3ccc(C(F)(F)F)cc3)c12 | 1.66% (inactive)
11 | COc1ccc(C2Nc3ccccc3C(=O)N2Cc2ccccc2)cc1COc1c(C)cccc1C (centres undefined) | 3.08% (inactive)
12 | CC(C)(C)n1cnc2cc(C(=O)N3CCCCC3)ccc21 | 8.77% (inactive)
13 | CC(C)Oc1ccc(-c2ccc(=O)n(CC(=O)NCCc3ccccc3)n2)cc1 | -5.21% (inactive)
14 | CCOC(=O)c1ccc(-n2cnc3cc(C(=O)N4CCCCC4)ccc32)cc1 | 2.92% (inactive)
15 | Cc1cc(C)nc(NC(=S)N2CCN(c3ncnc4ccccc34)CC2)c1 | 2.7% (inactive)
16 | C=Cc1cc(F)c(S(=O)(=O)N2CCN(S(=O)(=O)c3ccc4c(c3)OCCO4)CC2)cc1F | 7.85% (inactive)
17 | CN(C)c1cccc(-c2nccc(N3CCC(C(N)=O)CC3)n2)c1 | -4.34% (inactive)
18 | Nc1ccccc1OC1=NS(=O)(=O)c2ccccc21 | -4.94% (inactive)
19 | O=C1Cc2cc(S(=O)(=O)N3CCN(c4ccc(CO)cc4)CC3)ccc2N1 | 2.3% (inactive)
20 | CCC(=O)NC(c1ccco1)c1cc(Cl)c2cccnc2c1O (centres undefined) | -12.2% (inactive)
21 | O=C1c2ccccc2C(=O)N1c1cccnc1 | 2.21% (inactive)
22 | O=C(Nc1ccc(N2CCOCC2)nc1)c1cccs1 | -3.64% (inactive)
23 | Fc1cc(Nc2nc(-c3ccncc3)nc3ccccc23)ccc1C(F)(F)F | 2.78% (inactive)
24 | O=C1c2ccccc2NC(c2ccc(-c3cccs3)o2)N1O (centres undefined) | -18.8% (inactive)
